JMJD2A Tudor – inhibitors of human JMJD2A Tudor domain; AlphaScreen JMJD2A-Tudor / H3K4me3 peptide binding; AID 504339; Potency, µM (highest dose often 114 µM), actives largely listed as inhibitors; O75164; 390,000 tested, 4.4% active; also: nearly all actives have a fitted effect of over 50% in size
HP1b binding inh – blocks HP1-beta chromodomain binding to methylated histone tails. Potency, µM (titrated, usually from 114 µM), usual class: inhibitors. 390,000 tested, 0.56% active. P83916. AlphaScreen HP1-beta / biotin-H3K9me3 peptide binding; also: nearly all actives have a fitted effect of over 70% in size
Target sequence (P83916 whole entry, looked up): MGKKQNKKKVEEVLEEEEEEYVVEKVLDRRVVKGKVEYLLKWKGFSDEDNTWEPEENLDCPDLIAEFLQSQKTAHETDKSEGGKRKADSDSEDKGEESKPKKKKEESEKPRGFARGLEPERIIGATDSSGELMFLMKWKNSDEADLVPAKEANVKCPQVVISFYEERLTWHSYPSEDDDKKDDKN
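Compound inhibition of the preformed complex between 50 nM HP1-beta and 50 nM biotinylated H3K9me3 peptide was read by AlphaScreen. Buffer was PBS pH 7.4 with 0.01% Tween-20. Incubations ran 30 min at room temperature, with 10 ug/mL donor/acceptor beads.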
G9a inh – G9a (human) methyltransferase inhibition; Q96KQ7; G9a H3K9 monomethylation, AlphaScreen, 2 h; 350,000 tested, 8.8% active; Potency, µM (series often up to 102 µM), hits mostly inhibitors; also: nearly all actives have a fitted effect of over 75% in size
Target sequence (Q96KQ7 913-1193 limits assumed): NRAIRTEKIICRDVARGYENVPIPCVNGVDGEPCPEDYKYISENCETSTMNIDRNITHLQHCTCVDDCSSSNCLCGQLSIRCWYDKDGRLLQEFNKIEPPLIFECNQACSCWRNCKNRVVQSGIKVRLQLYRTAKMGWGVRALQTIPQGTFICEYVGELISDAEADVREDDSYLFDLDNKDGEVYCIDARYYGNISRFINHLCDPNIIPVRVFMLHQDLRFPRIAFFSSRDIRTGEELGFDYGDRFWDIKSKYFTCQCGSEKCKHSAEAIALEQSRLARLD
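Step 1: enzyme (final 20 nM) with compound, 15 min RT. Step 2: substrate peptide 500 nM and SAM 20 uM, 2 h RT. Step 3: anti-H3K9me1 antibody and AlphaScreen beads, 10 min, then plate read.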
Sfp inh – inhibitors of Bacillus subtilis Sfp phosphopantetheinyl transferase; Q9F4F7; AID 1490; Potency, µM, hits mostly inhibitors; 310,000 tested, 3.5% active; Biochemical Sfp PPTase activity, qHTS;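 also: the enzyme is Sfp with the accession as filed and its product quenches rhodamine fluorescence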
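Sfp 15 nM + cpd, 15 min RT; start w/ rhodamine-CoA 5 uM, BHQ-2-YbbR 12.5 uM (final); 50 mM Hepes pH 7.6, 10 mM MgCl2, 0.01% NP-40, 0.01% BSA; read 525/598 nm at 0 and 30 min.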
BAZ2B block – BAZ2B (human) inhibition | Q9UIF8 | AlphaScreen BAZ2B-H3K14Ac peptide displacement | Potency, µM (doses to about 114 µM), hits mostly inhibitors | 360,000 tested, 4.4% active; also: nearly all actives have a fitted effect of over 60% in size
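Inhibition is scored as reduced AlphaScreen emission. The BAZ2B/b-H3(5-23)K14Ac complex (50 nM each) in PBS pH 7.4, 0.01% Tween-20 meets compound (up to 110 uM) for 30 min at RT before bead addition.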
Hits are given with their value; [ ] = remark or other dose. In the library only some 12% were active in any assay of this set; here they are far more common. Calls follow the shape of the dose curve; as a rule, active = well fitted curve in the direction sought with a large enough effect; inconclusive = small, poorly fitted or top-dose-only effect, or another doubt; inactive = no such curve, though single readings can be large; an effect the other way counts as inactive or inconclusive.

Screening Cc1c(CC(=O)O)c(=O)oc2c(C)c3occ(-c4ccc(F)cc4)c3cc12 returned JMJD2A Tudor inactive, HP1b binding inh inactive, G9a inh inactive, Sfp inh 35µM and BAZ2B block inconclusive.
O=c1c(O)c(-c2cccc(O)c2)oc2ccccc12 was read as Sfp inh 44.7µM.
`COc1ccc(C(=O)NCC(=O)Nc2cccc(S(=O)(=O)NCc3ccco3)c2)cc1OC` gave JMJD2A Tudor inactive, HP1b binding inh inactive, G9a inh inactive, Sfp inh inactive and BAZ2B block inactive.
`CN1CCCC(OC(=O)CCCCC(=O)OC2CCCN(C)C2)C1` (centres undefined) gave JMJD2A Tudor inactive, HP1b binding inh inactive, G9a inh inactive, Sfp inh inactive and BAZ2B block inactive.
Screening CCOC(=O)C1CCN(C(=O)CC(C)S(=O)(=O)c2ccc3c(c2)NC(=O)CO3)CC1 (centres undefined) returned JMJD2A Tudor inactive, HP1b binding inh inactive, G9a inh 71µM, Sfp inh inactive and BAZ2B block inactive.
COC(=O)C1=C(C)N=C2SCCC(=O)N2C1c1cc(Br)ccc1OC (centres undefined) was read as JMJD2A Tudor inactive, HP1b binding inh inactive, G9a inh inactive, Sfp inh inactive and BAZ2B block inactive.
`COC(=O)c1cc(N2C(=O)C3C(C2=O)C2(C)C=CC3(C)O2)ccc1Cl` (centres undefined) gave G9a inh inconclusive, Sfp inh 7.9µM and BAZ2B block inconclusive.
COc1ccc(CNC(=O)[C@@H](C)NC(=O)[C@@H]2Cc3ccccc3CN2)cc1 was read as JMJD2A Tudor inactive, HP1b binding inh inactive, G9a inh inactive, Sfp inh inactive and BAZ2B block inactive.
For COc1ccc([C@]23Cc4ccccc4C(O2)c2c(c4ccc(OC)cc4oc2=O)O3)cc1 the results were G9a inh inactive[2.33 µM], Sfp inh inactive and BAZ2B block inconclusive.
COC(=O)c1[nH]c2cc(OC)ccc2c1NC(=O)c1c(F)cccc1F was read as JMJD2A Tudor inactive, HP1b binding inh inactive, G9a inh inactive, Sfp inh inactive and BAZ2B block inactive.
Screening Cc1ccc(S(=O)(=O)Oc2ccccc2/C=N/NC(=O)c2c(Cl)cnn2C)cc1 returned JMJD2A Tudor inactive, HP1b binding inh inactive, G9a inh inactive, Sfp inh inactive and BAZ2B block inactive.
Screening COc1ccc(Br)cc1S(=O)(=O)Nc1ncn[nH]1 returned JMJD2A Tudor inactive, HP1b binding inh inactive, G9a inh inactive, Sfp inh inactive and BAZ2B block inactive.
`CC(=O)Nc1ccc(NC(=O)CSc2nnc3ccc(-c4ccccn4)nn23)cc1` gave JMJD2A Tudor inactive, HP1b binding inh inactive, G9a inh inactive and BAZ2B block inactive.
Screening COCCN1C(=O)C(=O)/C(=C(/O)c2ccc(S(=O)(=O)N3CCOCC3)cc2)C1c1cccc(OC)c1 (centres undefined) returned JMJD2A Tudor inactive, HP1b binding inh inactive, G9a inh 71µM, Sfp inh inactive and BAZ2B block inactive.
CCn1c(=O)cc(SCC(=O)NCc2ccc(OC)cc2OC)c2ccccc21 was read as JMJD2A Tudor inactive, HP1b binding inh inactive, G9a inh inactive and BAZ2B block inactive.
For Cc1n[nH]c(=O)c2c(NC(=O)CSc3ccccc3Cl)oc(C)c12 the results were JMJD2A Tudor inactive, HP1b binding inh inactive, G9a inh 32µM and BAZ2B block inactive.
For CCCOc1ccc(/C=C2/C(=O)ON=C2C)cc1Cl the results were JMJD2A Tudor inactive, HP1b binding inh inactive, G9a inh 28µM, Sfp inh 50µM and BAZ2B block inactive.
`Cc1cc(C(C)(C)C)cc(S(=O)(=O)Nc2ccc(O)c(C(=O)O)c2)c1C` gave JMJD2A Tudor inactive, HP1b binding inh inactive, G9a inh inconclusive, Sfp inh 89µM and BAZ2B block inactive.
Screening CCN(CC)S(=O)(=O)c1ccc(C)c(NC(=S)N2CCN(C/C=C/c3ccccc3)CC2)c1 returned JMJD2A Tudor inactive, HP1b binding inh inactive, G9a inh 35µM, Sfp inh inactive and BAZ2B block inconclusive.
`CC1(C)CC(=O)C(C(C2=C(O)CC(C)(C)CC2=O)c2ccco2)C(=O)C1` (centres undefined) gave JMJD2A Tudor inactive, HP1b binding inh inactive, G9a inh 35µM, Sfp inh inconclusive and BAZ2B block inactive.
Screening CCCCCCn1c(-c2ccco2)nc2oc3cc(OC)ccc3c(=O)c2c1=O returned JMJD2A Tudor inactive, HP1b binding inh inactive, G9a inh 20µM, Sfp inh inactive and BAZ2B block inactive.
CCOC(=O)C1(CCc2ccccc2)CCN(C(=O)[C@@H]2C[C@@H](C)NC(=S)N2)CC1 was read as JMJD2A Tudor inactive, HP1b binding inh inactive, G9a inh 44.7µM, Sfp inh inactive and BAZ2B block inactive.
For Cc1cc(C)n(-c2nc(-c3ccc(Cl)c(Cl)c3)cs2)n1 the results were JMJD2A Tudor inactive, HP1b binding inh inactive, G9a inh inactive, Sfp inh inactive and BAZ2B block inactive.
